Among the test systems are SK-MEL-2 melanoma; EKVX NSCLC; SN12C renal; UO-31 renal; TK-10 renal; ACHN renal; CAKI-1 renal; A498 renal; CCRF-CEM leukemia; MOLT-4 leukemia.
Assay in all cases: NCI-60 one-dose screen, 48 h (100 = growth as untreated, 0 = no growth, -100 = all killed)
Common to all, as to conditions: 10 µM unless noted

This is part of a sample that, as a whole, favours compounds with a hit. Of some 83,000 tested, about 20% had one in any assay.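 Percent growth is the endpoint: 0 to 100 indicates growth inhibition (40 means 60% inhibition), 0 means no net growth, and negative values indicate cell death.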 Values without a mark were called inactive. Active and inactive are the calls of the source. How the source made its calls: active means growth percent below 10; inactive means the rest.

Take `COc1cc(NC(C)CN(CC(C)C)C(C)C)c2ncccc2c1` (stereo not given): the growth in the experiment on SK-MEL-2 melanoma was 113%; with EKVX NSCLC, 105%; in the experiment with SN12C renal, 104%; with UO-31 renal it was 87.6%; with TK-10 renal, 120%; in the experiment on ACHN renal, 99.3%. In addition, the growth is 98.6% in the experiment on CAKI-1 renal, 97.6% in the experiment on A498 renal, 114% in the experiment on CCRF-CEM leukemia and 96.6% in the experiment on MOLT-4 leukemia.

For `C#CCn1c2c(c3ccccc31)C[C@]1(C)[C@H]3CC[C@@H]4[C@@H]5C(=CCC[C@H]5C(=C)C)CC[C@@]4(C)[C@]3(C)CC[C@H]1C2(C)C`, the growth was 104% in the experiment on SK-MEL-2 melanoma; 99.2% in the experiment with EKVX NSCLC; 95.6% in the experiment with SN12C renal; 77.1% in the experiment with UO-31 renal; 122% in the experiment with TK-10 renal; 99.2% in the experiment on ACHN renal. The growth with CAKI-1 renal was 80.1%; with A498 renal, 111%; in the experiment with CCRF-CEM leukemia, 114%; in the experiment with MOLT-4 leukemia, 99.9%.

In the case of `CC(=O)OC(C)COc1ccc(-c2ccccc2)cc1` (stereo not given), the growth in the experiment with SK-MEL-2 melanoma is 95%; with EKVX NSCLC it was 101%; in the experiment on SN12C renal it was 104%; in the experiment on UO-31 renal, 106%; with TK-10 renal, 80.7%; in the experiment on ACHN renal it was 101%. Moreover, the growth in the experiment with CAKI-1 renal is 94.7%; with A498 renal, 92.7%; in the experiment on CCRF-CEM leukemia it was 99.6%; in the experiment with MOLT-4 leukemia, 100%.

Take `CCN1CCN(C(=O)[C@]23CCC(C)(C)C[C@@H]2C2=CC[C@@H]4[C@@]5(C)C/C(=C/c6ccncc6)C(=O)C(C)(C)[C@@H]5CC[C@@]4(C)[C@]2(C)CC3)CC1`: the growth with SK-MEL-2 melanoma is -30.8% (active); with EKVX NSCLC, 15.3%; in the experiment on SN12C renal, -70.1% (active); with UO-31 renal it was -92.7% (active); in the experiment on TK-10 renal it was 32.3%; with ACHN renal it was 3.29% (active). The growth was 23.2% in the experiment on CAKI-1 renal, -22.6% (active) in the experiment with A498 renal, 3.73% (active) with CCRF-CEM leukemia and -12.2% (active) in the experiment on MOLT-4 leukemia.

Turning to `C=C(C)[C@@H]1CC[C@]2(C)[C@H](CC=C3[C@@H]4CC(C)(C)CC[C@]4(C(=O)OC)CC[C@]32C)[C@@]1(C)CC/C(N)=N/O`, the growth in the experiment on SK-MEL-2 melanoma was 46.6%; with EKVX NSCLC it was 25.2%; in the experiment on SN12C renal, 36.4%; with UO-31 renal it was 40.3%; with TK-10 renal it was 67.9%; with ACHN renal, 43.8%. Besides, the growth with CAKI-1 renal was 37%; in the experiment on A498 renal, 77.7%; in the experiment with CCRF-CEM leukemia it was 37.3%; in the experiment on MOLT-4 leukemia, 6.47% (active).

For `N#Cc1c(-c2ccc(O)cc2)c2c(N)nn(-c3ccccc3)c2[nH]c1=O`, the growth is 103% in the experiment on SK-MEL-2 melanoma; 101% in the experiment with EKVX NSCLC; 104% in the experiment on SN12C renal; 71.8% in the experiment on UO-31 renal; 137% in the experiment on TK-10 renal; 100% with ACHN renal. For the same compound, the growth is 97.1% in the experiment with CAKI-1 renal, 108% in the experiment on A498 renal, 110% with CCRF-CEM leukemia and 98.1% in the experiment with MOLT-4 leukemia.

As for `COc1cc(OC)c2c(c1)c1nc3cc(C)c(C)cc3nc1n2CCN(C)C`, the growth in the experiment on SK-MEL-2 melanoma is 103%; in the experiment with EKVX NSCLC, 89.2%; in the experiment with SN12C renal it was 82.1%; in the experiment on UO-31 renal it was 74.1%; in the experiment with TK-10 renal it was 182%; in the experiment with ACHN renal, 84.3%. Moreover, the growth in the experiment on CAKI-1 renal is 69.7%; with A498 renal, 105%; with CCRF-CEM leukemia, 79.6%; in the experiment on MOLT-4 leukemia it was 73.2%.

Turning to `S=c1[nH]nc2ccccn12`, the growth is 95.3% with SK-MEL-2 melanoma; 102% with EKVX NSCLC; 106% in the experiment with SN12C renal; 87.7% in the experiment on UO-31 renal; 85.7% with TK-10 renal; 102% in the experiment with ACHN renal. Further, the growth is 102% in the experiment on CAKI-1 renal, 100% with A498 renal, 101% in the experiment on CCRF-CEM leukemia and 80.7% in the experiment with MOLT-4 leukemia.

`Cc1ccc(/C=C(\C#N)c2cc3ccccc3n2C)cc1`: the growth in the experiment on SK-MEL-2 melanoma is 75.7%; with EKVX NSCLC, 48.4%; in the experiment with SN12C renal it was 39.5%; with UO-31 renal, 56.8%; with TK-10 renal, 99.3%; in the experiment on ACHN renal it was 42.9%. Further, the growth is 34.4% with CAKI-1 renal, 10.4% with A498 renal, 13.9% in the experiment with CCRF-CEM leukemia and 21.6% with MOLT-4 leukemia.

For the compound `O=c1[nH]c2c3ccncc3cc(-c3cccc(Cl)c3)c2c2cnccc12`, the growth with SK-MEL-2 melanoma was 64.1%; with EKVX NSCLC, 74.8%; in the experiment on SN12C renal it was 57.1%; in the experiment on UO-31 renal, 30.6%; in the experiment with TK-10 renal it was 0.334% (active); with ACHN renal it was 17.2%. Also, the growth in the experiment on CAKI-1 renal was 63.3%; with A498 renal it was 50.2%; with CCRF-CEM leukemia, 56.4%; in the experiment with MOLT-4 leukemia, 76.9%.

Turning to `CN(C)CCCCC(C(=O)CBr)(c1ccccc1)c1ccccc1`, the growth in the experiment with SK-MEL-2 melanoma is 53.8%; in the experiment with EKVX NSCLC, 48.8%; in the experiment on SN12C renal, 20.8%; in the experiment with UO-31 renal, -56.1% (active); with TK-10 renal, -47.6% (active); in the experiment with ACHN renal, -65.4% (active). Further, the growth with CAKI-1 renal was -23.5% (active); in the experiment with A498 renal it was 40.2%; in the experiment on CCRF-CEM leukemia it was 5.74% (active); with MOLT-4 leukemia it was 0.308% (active).

For the compound `COc1c(N)c2c(c([N+](=O)[O-])c1OC)C(=O)OC2`, the growth in the experiment with SK-MEL-2 melanoma was 102%; in the experiment on EKVX NSCLC, 111%; with SN12C renal it was 93.5%; in the experiment with UO-31 renal, 83.4%; in the experiment on TK-10 renal, 103%; in the experiment with ACHN renal, 117%. Also, the growth in the experiment with CAKI-1 renal was 115%; in the experiment with A498 renal, 104%; in the experiment with CCRF-CEM leukemia it was 96.2%; in the experiment with MOLT-4 leukemia, 81.2%.

Turning to `Cn1cc(-c2nc(-c3c[nH]c4ncccc34)cs2)c2cc(F)ccc21`, the growth in the experiment with SK-MEL-2 melanoma was 28.3%; with EKVX NSCLC it was 14.5%; with SN12C renal it was 51.3%; with UO-31 renal, 29.4%; with TK-10 renal, 23.2%; in the experiment with ACHN renal, 24.1%. Further, the growth was 12.8% in the experiment with CAKI-1 renal, 42.3% in the experiment on A498 renal, 25.8% in the experiment with CCRF-CEM leukemia and 23.9% in the experiment with MOLT-4 leukemia.

For `COc1cc(-c2cc3cc(O)ccc3oc2=O)cc(OC)c1OC`, the growth in the experiment with SK-MEL-2 melanoma was 92.7%; in the experiment on EKVX NSCLC, 78.7%; in the experiment on SN12C renal, 93.6%; with UO-31 renal it was 66.7%; with TK-10 renal, 104%; in the experiment on ACHN renal it was 81.8%. In addition, the growth in the experiment with CAKI-1 renal was 84.6%; with A498 renal, 100%; in the experiment on CCRF-CEM leukemia, 94.5%; with MOLT-4 leukemia it was 94.2%.

(Values after PubChem BioAssay (NCI).)
